Screening results as filed in PubChem BioAssay.
GDH-TPI inh: inhibits GDH-TPI coupling enzymes, artifact for Mtb FBA screen; GDH-TPI coupled enzyme counterscreen, NADH absorbance; inhibition, % at 4.8 µM; 1.2% of 360,000 active; AID 588335; in the data active = inhibition above about 30%
RecA intein inh: blocks M. tuberculosis RecA intein splicing; cell-free RecA intein splicing, fluorescence; 0.75% of 290,000 active; AID 2221; P9WHJ3; inhibition, % (no concentration beside the values); in the data active = inhibition above about 30%
Rv3671c protease: Rv3671c (M. tuberculosis) protease inhibition; 0.048% of 320,000 active; P9WHR9; inhibition, % at 5.96 µM; in the data active = inhibition above about 38%;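 also: extracellular domain of Rv3671c used as enzyme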
FBA Mtb inh: Mtb fructose-bisphosphate aldolase inhibition. P9WQA3. purified M. tuberculosis FBA, fluorescence read-out. inhibition, % at 1 µM. 2.3% of 360,000 active. AID 588726; in the data active = inhibition above about 27%
Target sequence (P9WQA3 whole entry, looked up): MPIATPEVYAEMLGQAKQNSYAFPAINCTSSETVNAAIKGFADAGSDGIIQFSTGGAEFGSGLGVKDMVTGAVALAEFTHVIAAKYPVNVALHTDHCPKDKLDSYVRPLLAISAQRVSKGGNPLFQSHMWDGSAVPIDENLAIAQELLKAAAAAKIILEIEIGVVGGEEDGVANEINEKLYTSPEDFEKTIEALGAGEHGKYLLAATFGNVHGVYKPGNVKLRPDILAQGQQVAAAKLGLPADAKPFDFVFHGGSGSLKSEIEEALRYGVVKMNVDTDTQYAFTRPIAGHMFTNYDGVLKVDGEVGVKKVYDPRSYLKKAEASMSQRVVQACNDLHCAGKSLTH
Mtb betalactam: beta-lactam sensitization of Mtb H37Rv; M. tuberculosis H37Rv growth with meropenem, percent inhibition; inhibition, % at 25 µM; AID 434955; 0.27% of 330,000 active; call rule not given here;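 also: growth measured after seven days incubation then overnight dye step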
UGM FP inh: Mtb UDP-galactopyranose mutase inhibition. 0.06% of 320,000 active. purified UGM, fluorescence polarization probe displacement. inhibition, % at 10 µM. P9WIQ1; in the data active = inhibition above about 10%, passing the limit was not always enough
Of the large screens only hits and unclear results are named; the others gave an inactive call. Only some compounds are listed: those with a hit (about 4% of all), similar ones and a draw of the others.

COc1cc(/C=N/NC(=O)CC#N)cc(Br)c1O	FBA Mtb inh active
CS(=O)(=O)c1ccc(-c2cn3cc(C(=O)O)ccc3n2)cc1	FBA Mtb inh 114
CCN(CC)C(=O)c1cccc(-c2csc(C(C)(NC(C)=O)c3ccc(OC)cc3)n2)c1 (stereo unspecified)	none (no result: RecA intein inh, Rv3671c protease, Mtb betalactam, UGM FP inh)
COc1ccc(-c2nnc(NC(=O)c3cc(C)on3)s2)cc1	GDH-TPI inh 35
Cc1ccc(S(=O)(=O)NC(=O)c2ccc(-c3ccc(C)c4ccccc34)o2)cc1	FBA Mtb inh 130
CCN(C[C@H]1N[C@@](Cc2ccccc2)(C(=O)OC)[C@H]2C(=O)N(Cc3ccccc3)C(=O)[C@@H]12)S(=O)(=O)c1ccc(-c2ccccc2)cc1	GDH-TPI inh 32 (no result: RecA intein inh)
CCN(CC)CCNC(=O)c1cn(CCOC)c(=O)c2c1c1ccccc1n2C	none
Cc1oc2c(CN3CCCC3)c(O)ccc2c(=O)c1-c1ccccc1	FBA Mtb inh 118
CCN(CC)c1ccc(-c2sc(Nc3ccccc3)n[n+]2-c2ccc(F)cc2)cc1	none
O=C(/C=C/c1ccccc1Cl)Nc1ccc2c(c1)C(=O)NC2=O	GDH-TPI inh 37.0
CCCCNc1c(-c2ccc(SC3CCCCC3)cc2)nc2ccccn12	FBA Mtb inh 50
NC(=O)CCN1CCN(C(=O)c2ccc3nc(Cc4cccc(Cl)c4)oc3c2)CC1	none
CCOc1ccccc1CN1CCC(n2nccc2NC(=O)C2CCCC2)CC1	none
Cc1cccc(NC(=O)c2cccc(N3C(=O)CCC3=O)c2)c1	none
COc1cccc(CSC(C(=O)O)c2ccccc2)c1 (stereo unspecified)	none (no result: RecA intein inh, Rv3671c protease, Mtb betalactam, UGM FP inh)
COc1cccc(-c2csc(NC(=O)Oc3ccccc3)n2)c1	none
CCCn1nc(C(=O)OCC(=O)Nc2ccc(C)cc2)c2ccccc2c1=O	none (no result: RecA intein inh)
Cc1ccc(N2CCCn3c2cc(C)c(C#N)c3=O)cc1C	GDH-TPI inh 39
CNc1cncc(-c2ccc(CN3CCOCC3)cc2)n1	FBA Mtb inh active (no result: RecA intein inh, Rv3671c protease, Mtb betalactam, UGM FP inh)
Cc1oc2c(CN3CCC(C)CC3)c(O)ccc2c(=O)c1-c1ccccc1	FBA Mtb inh 181
CN1C(C(=O)Nc2ccccn2)=C(O)c2ccccc2S1(=O)=O	GDH-TPI inh 33
CCN(CC)CCOC(=O)c1ccc(NC(=O)/C=C/c2cccs2)cc1	none
N=c1c(C(=O)NCCN2CCOCC2)cc2c(=O)n3ccccc3nc2n1CCc1ccccc1	FBA Mtb inh 173
CC(=O)c1c(C)n(CCc2ccc(Cl)cc2)c2ccc(O)cc12	GDH-TPI inh 52
COc1cccc(/C=N/Nc2cc(-n3nc(C)cc3-c3ccccc3)ncn2)c1O	GDH-TPI inh 35
CC(C)N(CCn1c(SCC(=O)Nc2cccnc2Cl)nc2ccccc2c1=O)C(C)C	none (no result: RecA intein inh)
O=C(Nc1ccc(C(=O)O)cc1)/C(=C\c1ccc2c(c1)OCO2)NC(=O)c1ccccc1Cl	GDH-TPI inh 35 (no result: RecA intein inh, Rv3671c protease, Mtb betalactam, UGM FP inh)
COc1ccc(/C=N/NC(=O)c2cc(-c3ccc(C)cc3C)nc3ccccc23)cc1COC(C)=O	GDH-TPI inh 35
CCOC(=O)N1CCC(NC(=O)CCc2c(C)nc3c(c(C)nn3-c3ccccc3)c2C)CC1	none (no result: RecA intein inh, Rv3671c protease, Mtb betalactam, UGM FP inh)
CC1(C(=O)NS(=O)(=O)c2cccc(C#N)c2)CCN1C(=O)Cc1cc(F)ccc1F (stereo unspecified)	none (no result: RecA intein inh, Rv3671c protease, Mtb betalactam, UGM FP inh)
CC1(C)CC(=O)c2sc(NC(=O)C3COc4ccccc4O3)nc2C1 (stereo unspecified)	GDH-TPI inh 34
CN1CCN(c2ccc(C=O)cc2)CC1	GDH-TPI inh 37
Cc1c(O)ccc(C(=O)COc2ccccc2F)c1O	none
CN1C(=O)c2ccc(NC(=O)CSc3ccccc3)cc2C1=O	none
CC(/C=C/c1ccc2c(c1)OCO2)=N/NC(=O)c1cccnc1	GDH-TPI inh 42
Cc1cccnc1NC(=O)c1nn(C)c2c1CS(=O)(=O)c1ccccc1-2	none
CC1(CCCN2C(=O)c3ccccc3C2=O)OCCO1	none
CC(C)(C)c1ccc(/C=C2\SC(=O)N(CCNC(=O)c3cccc(S(=O)(=O)N4CCOCC4)c3)C2=O)cc1	RecA intein inh 31
O=c1[nH]c(/C=C\c2cccc(Cl)c2)nc(O)c1[N+](=O)[O-]	GDH-TPI inh 51
CC(Sc1nc(-c2ccco2)nc2c1c(=O)n(C)c(=O)n2C)C(=O)O (stereo unspecified)	GDH-TPI inh 32
Cc1ccc2nc(-c3cccc(Br)c3)c(Cc3ccccc3C(F)(F)F)n2c1	none (no result: GDH-TPI inh, RecA intein inh, Rv3671c protease, Mtb betalactam, UGM FP inh)
O=C(O)c1cc2c([nH]c1=O)CCCC2	none
O=C(CNC1=NCCC1)c1ccc(Cl)cc1	RecA intein inh 45
